From PubChem BioAssay AID1159580 (chemical genetic matrix, 2015)
Values joined by “and” are separate entries in the source; they are usually repeats but may differ in a detail not shown here. Identical values can stand only once. The whole screen tested about 5,500 compounds, of which about 2,000 (36%) were called active. Not shown: some 18% with an inconclusive outcome. Rule as the data show it: active = normalized growth mostly below about 0.91 (no sharp cut-off); inconclusive = no clear call, values can overlap the other calls; inactive = mostly above about 0.92. This is one part of the list.

Assay: chemical genetic growth profiling, strain panel (AID 1159580);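 also: tested at 20 µM; growth read once vehicle control cultures reached saturation at 30 °C; 1 = growth at the plate median or of vehicle wells; lower values mean less growth of the strain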
Details: S. cerevisiae deletion strains, growth OD

Measured: normalized growth

NCC(O)(CS(=O)(=O)O)c1ccc(Cl)cc1 (configuration not stated)
inactive: locus YAL040C, strain CLN3, hits give low values 1.07 | locus YCL061C, strain MRC1 (second series), hits give low values 0.995 | locus YDR150W, strain NUM1, hits give low values 1.02 | locus YER002W, strain NOP16, hits give low values 1.02 | locus YGR078C, strain PAC10, hits give low values 0.99 | locus YMR263W, strain SAP30, hits give low values 1 | locus YNL153C, strain GIM3, hits give low values 1 | locus YNL175C, strain NOP13, hits give low values 0.979 | locus YNL197C, strain WHI3, hits give low values 0.98 | locus YNL224C, strain SQS1, hits give low values 1.01 | locus YOR083W, strain WHI5 (second series), hits give low values 1 | locus YPL241C, strain CIN2, hits give low values 1

COc1ccc([C@@H]2CC(=O)c3c(O)cc(O[C@@H]4O[C@H](CO[C@H]5O[C@@H](C)[C@H](O)[C@@H](O)[C@H]5O)[C@@H](O)[C@H](O)[C@H]4O)cc3O2)cc1O
inactive: locus YAL013W, strain DEP1, hits give low values 0.995 | locus YAL021C, strain ccr4, hits give low values 1.01 | locus YAL026C, strain drs2, hits give low values 0.98 | locus YAL030W, strain snc1, hits give low values 0.993 | locus YBL061C, strain skt5, hits give low values 0.969 | locus YBR009C, strain hhf1, hits give low values 0.937 | locus YBR021W, strain FUR4, hits give low values 0.988 | locus YBR023C, strain chs3, hits give low values 0.993 | locus YBR171W, strain sec66, hits give low values 0.976 | locus YBR229C, strain ROT2, hits give low values 0.993 | locus YBR231C, strain swc5, hits give low values 0.987 | locus YBR279W, strain paf1, hits give low values 0.986 | locus YCL011C, strain gbp2, hits give low values 0.975 | locus YCL016C, strain dcc1, hits give low values 0.995 | locus YCL029C, strain bik1, hits give low values 0.971 | locus YCL061C, strain MRC1, hits give low values 0.977 | locus YCL069W, strain vba3, hits give low values 0.988 | locus YCR088W, strain abp1, hits give low values 0.989 | locus YDL005C, strain med2, hits give low values 0.98 | locus YDL035C, strain GPR1, hits give low values 0.991 | locus YDL040C, strain nat1, hits give low values 0.993 | locus YDL074C, strain BRE1, hits give low values 0.984 | locus YDL101C, strain DUN1, hits give low values 0.994 | locus YDL185W, strain tfp1, hits give low values 0.98 | locus YDL192W, strain arf1, hits give low values 0.993 | locus YDR001C, strain nth1, hits give low values 0.99 | locus YDR069C, strain doa4, hits give low values 0.985 | locus YDR101C, strain arx1, hits give low values 0.968 | locus YDR137W, strain rgp1, hits give low values 1.04 | locus YDR159W, strain sac3, hits give low values 0.977 | locus YDR162C, strain NBP2, hits give low values 1.01 | locus YDR195W, strain ref2 0.932 | locus YDR297W, strain sur2, hits give low values 0.98 | locus YDR318W, strain mcm21, hits give low values 0.994 | locus YDR334W, strain swr1, hits give low values 0.998 | locus YDR335W, strain msn5, hits give low values 0.982 | locus YDR388W, hits give low values 0.977 | locus YDR392W, strain spt3, hits give low values 0.907 | locus YDR502C, strain sam2, hits give low values 0.981 | locus YEL003W, strain gim4, hits give low values 0.982 | locus YEL037C, strain rad23, hits give low values 0.991 | locus YEL061C, strain CIN8 (second series), hits give low values 0.981 | locus YEL061C, strain CIN8, hits give low values 1 | locus YER015W, strain faa2, hits give low values 0.979 | locus YER016W, strain bim1, hits give low values 0.995 | locus YER110C, hits give low values 0.973 | locus YER111C, strain swi4, hits give low values 0.97 | locus YER155C, strain BEM2 (second series), hits give low values 0.987 | locus YER155C, strain BEM2, hits give low values 0.988 | locus YER167W, strain BCK2, hits give low values 0.991 | locus YFR010W, strain ubp6, hits give low values 0.976 | locus YGL078C, strain dbp3, hits give low values 0.967 | locus YGL086W, strain mad1, hits give low values 0.979 | locus YGL167C, strain pmr1, hits give low values 0.965 | locus YGL173C, strain kem1, hits give low values 0.968 | locus YGL227W, strain vid30, hits give low values 0.973 | locus YGL240W, strain doc1, hits give low values 0.98 | locus YGL248W, strain PDE1, hits give low values 1 | locus YGL253W, strain hxk2, hits give low values 0.999 | locus YGR135W, strain pre9, hits give low values 0.998 | locus YGR229C, strain SMI1, hits give low values 1 | locus YGR252W, strain gcn5, hits give low values 1.06 | locus YHR013C, strain ard1, hits give low values 0.922 | locus YHR027C, strain rpn1, hits give low values 0.99 | locus YHR030C, strain SLT2, hits give low values 0.997 and 1.05 | locus YHR079C, strain IRE1 (second series), hits give low values 0.983 | locus YHR079C, strain IRE1, hits give low values 1.03 | locus YHR094C, strain hxt1, hits give low values 0.975 | locus YHR129C, strain ARP1, hits give low values 1 | locus YHR142W, strain chs7, hits give low values 1.01 | locus YHR200W, strain rpn10, hits give low values 1 | locus YIL066C, strain RNR3, hits give low values 1 | locus YIL073C, strain SPO22, hits give low values 1 | locus YIL125W, strain kgd1, hits give low values 0.978 | locus YIR030C, strain dcg1, hits give low values 0.976 | locus YJL092W, strain hpr5, hits give low values 0.986 | locus YJL095W, strain BCK1 (second series), hits give low values 0.993 | locus YJL095W, strain BCK1, hits give low values 1.05 and 1.02 | locus YJL115W, strain asf1, hits give low values 0.993 | locus YJL129C, strain trk1, hits give low values 1.01 | locus YJL134W, strain LCB3, hits give low values 0.994 | locus YJL154C, strain vps35, hits give low values 0.998 | locus YJL164C, strain tpk1, hits give low values 1.01 | locus YJL166W, strain qcr8, hits give low values 0.992 | locus YJL168C, strain set2, hits give low values 0.984 | locus YJL187C, strain SWE1 (second series), hits give low values 1.02 | locus YJL187C, strain SWE1, hits give low values 0.991 | locus YJR043C, strain POL32, hits give low values 1.01 | locus YJR066W, strain TOR1, hits give low values 0.987 | locus YJR075W, strain HOC1, hits give low values 1 | locus YKL009W, strain mrt4, hits give low values 1.01 | locus YKL068W, hits give low values 0.984 | locus YKL085W, strain MDH1 (second series), hits give low values 0.996 | locus YKL085W, strain MDH1, hits give low values 0.996 | locus YKL160W, strain elf1, hits give low values 1.02 | locus YKL190W, strain CNB1, hits give low values 1.01 | locus YKR001C, strain vps1, hits give low values 0.948 | locus YKR026C, strain gcn3, hits give low values 0.979 | locus YKR091W, strain srl3, hits give low values 0.981 | locus YLL001W, strain dnm1, hits give low values 1.01 | locus YLL026W, hits give low values 0.999 | locus YLL041C, strain sdh2, hits give low values 0.999 | locus YLR027C, strain aat2, hits give low values 0.998 | locus YLR039C, strain RIC1, hits give low values 1.04 | locus YLR058C, strain SHM2, hits give low values 1 | locus YLR102C, strain apc9, hits give low values 0.977 | locus YLR113W, strain HOG1, hits give low values 1.05 | locus YLR221C, strain rsa3, hits give low values 0.999 | locus YLR258W, strain gsy2, hits give low values 0.988 | locus YLR262C, strain YPT6 (second series), hits give low values 1 | locus YLR262C, strain YPT6, hits give low values 1.02 | locus YLR268W, strain sec22, hits give low values 0.959 | locus YLR320W, strain mms22, hits give low values 0.97 | locus YLR330W, strain CHS5, hits give low values 0.996 | locus YLR342W, strain FKS1 (second series), hits give low values 1.03 | locus YLR342W, strain FKS1, hits give low values 0.954 | locus YLR357W, strain rsc2, hits give low values 0.97 | locus YLR370C, strain arc18, hits give low values 0.991 | locus YLR371W, strain rom2, hits give low values 0.971 | locus YLR384C, strain iki3, hits give low values 0.976 | locus YLR418C, strain cdc73, hits give low values 1 | locus YML016C, strain PPZ1, hits give low values 0.995 | locus YML032C, strain rad52, hits give low values 1 | locus YML120C, strain ndi1, hits give low values 1.01 | locus YML124C, strain tub3, hits give low values 0.986 | locus YMR058W, strain fet3, hits give low values 0.985 | locus YMR078C, strain ctf18, hits give low values 0.969 | locus YMR125W, strain sto1, hits give low values 0.972 | locus YMR129W, hits give low values 0.989 | locus YMR205C, strain PFK2, hits give low values 0.936 | locus YMR223W, strain ubp8, hits give low values 0.992 | locus YMR231W, strain pep5, hits give low values 0.969 | locus YMR307W, strain GAS1, hits give low values 1.06 | locus YNL067W, strain RPL9B, hits give low values 1.01 | locus YNL071W, strain lat1, hits give low values 0.984 | locus YNL183C, strain NPR1, hits give low values 0.996 | locus YNL209W, strain ssb2, hits give low values 0.978 | locus YNL233W, strain BNI4, hits give low values 1 | locus YNL248C, strain rpa49, hits give low values 1.04 | locus YNL250W, strain rad50, hits give low values 0.978 | locus YNL271C, strain bni1, hits give low values 1 | locus YNL298W, strain CLA4, hits give low values 0.972 | locus YNL307C, strain MCK1, hits give low values 0.97 | locus YNL322C, strain KRE1 (second series), hits give low values 0.987 | locus YNL322C, strain KRE1, hits give low values 1 | locus YNR049C, strain mso1, hits give low values 0.993 | locus YNR052C, strain pop2, hits give low values 0.986 | locus YOL006C, strain TOP1, hits give low values 0.962 | locus YOL012C, strain htz1 1.06 | locus YOL147C, strain pex11, hits give low values 0.983 | locus YOR001W, strain rrp6, hits give low values 1.03 | locus YOR061W, strain CKA2, hits give low values 0.977 | locus YOR069W, strain VPS5, hits give low values 0.992 | locus YOR070C, strain gyp1, hits give low values 1.01 | locus YOR080W, strain dia2, hits give low values 0.974 | locus YOR083W, strain WHI5, hits give low values 1.02 | locus YOR106W, strain vam3, hits give low values 1.02 | locus YOR136W, strain idh2, hits give low values 0.981 | locus YOR144C, strain elg1, hits give low values 0.987 | locus YOR184W, strain ser1, hits give low values 0.994 | locus YOR231W, strain MKK1, hits give low values 1.06 | locus YOR265W, strain rbl2, hits give low values 1 | locus YOR270C, strain vph1, hits give low values 0.989 | locus YOR290C, strain snf2, hits give low values 0.922 | locus YOR316C, strain cot1, hits give low values 0.994 | locus YPL051W, strain arl3, hits give low values 1.03 | locus YPL078C, strain atp4, hits give low values 1.01 | locus YPL106C, strain sse1, hits give low values 0.976 | locus YPL240C, strain hsp82, hits give low values 0.966 | locus YPL256C, strain CLN2, hits give low values 1.04 | locus YPR119W, strain clb2, hits give low values 0.98 | locus YPR141C, strain kar3, hits give low values 0.98 | locus YPR163C, strain tif3, hits give low values 0.984 | locus YPR167C, strain met16, hits give low values 0.972 | strain wtn01, hits give low values 0.971
